# From PubChem BioAssay
# Values without a mark were called inactive. For some assays here: Results with a measured potency or affinity are listed apart. The source made the active and inactive calls. Unless noted, no rule for the calls is given here.
# Columns and labels:
# [1] = antimalarial activity against Dd2 strain (AID 2302;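 active = growth inhibition above 50% at the single 2 µM test dose, taken to imply half-maximal potency below 2 µM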;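 also: 0% = DMSO untreated growth and 100% = chloroquine plus artemisinin killed control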); details: P. falciparum Dd2 in RBCs, LDH growth readout, 72 h; at 2 µM; active compounds read high
# [2] = human hepatoma cell viability loss – ATP luminescence, cytotoxicity control for P. falciparum antimalarial project, primary screen (AID 2303;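 active = inhibition above 50%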;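 also: 0% = DMSO wells and 100% = digitonin-killed cells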); details: HepG2 viability, 24-48 h, at 10 µM, active compounds read high
# [3] = biological target: L-lactate dehydrogenase (Plasmodium falciparum (isolate CDC / Honduras)) (UniProt Q27743); assay: PfLDH activity inhibition – cell lysate, 3D7 strain, counter-screen for P. falciparum growth inhibition project (AID 2304);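 also: 0% = vehicle and 100% = reference inhibitor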; details: P. falciparum 3D7 crude extract, LDH APAD/NBT absorbance; at 2 µM; active compounds read high
# Chain of L-lactate dehydrogenase (Plasmodium falciparum (isolate CDC / Honduras)) (Q27743 whole entry, looked up): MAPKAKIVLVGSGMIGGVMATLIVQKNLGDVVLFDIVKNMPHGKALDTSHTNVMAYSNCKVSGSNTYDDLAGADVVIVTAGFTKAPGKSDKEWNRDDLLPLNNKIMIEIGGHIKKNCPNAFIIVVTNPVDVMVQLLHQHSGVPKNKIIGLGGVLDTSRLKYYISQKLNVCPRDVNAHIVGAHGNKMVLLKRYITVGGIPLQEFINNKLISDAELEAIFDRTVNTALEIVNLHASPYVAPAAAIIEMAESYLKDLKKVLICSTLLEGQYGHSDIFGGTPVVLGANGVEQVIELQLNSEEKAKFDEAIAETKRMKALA
# [4] = inhibition of 3D7 malaria parasite growth – strain 3D7 (AID 2306);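 also: 0% = DMSO wells and 100% = chloroquine plus artemisinin control wells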; details: P. falciparum 3D7 erythrocytic growth, LDH absorbance, 72 h; at 2 µM; active compounds read high
# [5] = biological target: Calcium-dependent protein kinase 1 (Plasmodium falciparum (isolate 3D7)) (UniProt P62344); assay: PfCDPK1 kinase inhibitors, biochemical, TCAMS library (AID 1159585; cut-off not given, nearly all actives have IC50 up to about 0.98 µM;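 also: inhibitors leave more ATP so luminescence rises with inhibition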); details: recombinant PfCDPK1, Kinase-Glo ATP depletion luminescence
# Chain of Calcium-dependent protein kinase 1 (Plasmodium falciparum (isolate 3D7)) (P62344 whole entry, looked up): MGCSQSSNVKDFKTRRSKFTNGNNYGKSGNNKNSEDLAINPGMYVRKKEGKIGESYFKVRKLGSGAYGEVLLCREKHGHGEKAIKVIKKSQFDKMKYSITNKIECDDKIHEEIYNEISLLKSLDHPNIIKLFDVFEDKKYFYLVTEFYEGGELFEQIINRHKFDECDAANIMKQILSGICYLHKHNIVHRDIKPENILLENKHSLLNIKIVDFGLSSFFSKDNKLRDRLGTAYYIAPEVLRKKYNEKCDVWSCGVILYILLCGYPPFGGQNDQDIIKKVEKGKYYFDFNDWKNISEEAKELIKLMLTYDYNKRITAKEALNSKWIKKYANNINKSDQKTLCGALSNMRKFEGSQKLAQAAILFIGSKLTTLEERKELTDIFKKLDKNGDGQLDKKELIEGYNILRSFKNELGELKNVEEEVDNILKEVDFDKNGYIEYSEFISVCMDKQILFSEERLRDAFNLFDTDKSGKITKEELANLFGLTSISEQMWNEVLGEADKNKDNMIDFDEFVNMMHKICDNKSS
# [6] = biological target: Plasmodium falciparum protein kinase 6 (PK6, PF3D7_1337100) (UniProt Q8IDW1); assay: PfPK6 kinase inhibitors, biochemical, TCAMS library (AID 1159586); details: recombinant PfPK6, Kinase-Glo ATP depletion luminescence
# Chain of Plasmodium falciparum protein kinase 6 (PK6, PF3D7_1337100) (Q8IDW1 1-305): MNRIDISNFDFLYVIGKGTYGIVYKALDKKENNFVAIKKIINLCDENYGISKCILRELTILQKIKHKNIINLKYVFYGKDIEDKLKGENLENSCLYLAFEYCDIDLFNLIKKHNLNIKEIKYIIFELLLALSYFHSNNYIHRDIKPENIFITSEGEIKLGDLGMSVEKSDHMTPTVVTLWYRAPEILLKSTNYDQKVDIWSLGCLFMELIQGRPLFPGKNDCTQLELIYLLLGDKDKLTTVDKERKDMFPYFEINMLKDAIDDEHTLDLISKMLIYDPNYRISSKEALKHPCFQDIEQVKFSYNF
# [7] = biological target: Protein kinase 7 (PK7), Plasmodium falciparum 3D7 (PF3D7_0213400) (UniProt Q7YTF7); assay: inhibition of Plasmodium PK7 catalytic activity – biochemical, TCAMS antimalarial set, Kinase-Glo luminescence (AID 1159587); details: recombinant PfPK7, Kinase-Glo ATP depletion luminescence
# Chain of Protein kinase 7 (PK7), Plasmodium falciparum 3D7 (PF3D7_0213400) (Q7YTF7 1-343): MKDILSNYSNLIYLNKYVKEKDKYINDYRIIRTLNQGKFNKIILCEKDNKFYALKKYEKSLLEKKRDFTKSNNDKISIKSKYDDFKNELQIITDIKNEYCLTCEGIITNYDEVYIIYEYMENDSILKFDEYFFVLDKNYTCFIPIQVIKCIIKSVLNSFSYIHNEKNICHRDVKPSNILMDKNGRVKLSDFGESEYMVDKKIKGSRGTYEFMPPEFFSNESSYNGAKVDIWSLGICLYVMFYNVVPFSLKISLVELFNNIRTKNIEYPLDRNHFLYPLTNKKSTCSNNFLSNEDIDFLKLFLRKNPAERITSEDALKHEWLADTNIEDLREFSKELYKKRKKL
# [8] = biological target: Calcium-dependent protein kinase 4 (Plasmodium falciparum (isolate 3D7)) (UniProt Q8IBS5); assay: PfCDPK4 kinase inhibitors, biochemical, TCAMS library (AID 1159588; cut-off not given, nearly all actives have IC50 up to about 0.91 µM); details: recombinant PfCDPK4, Kinase-Glo ATP depletion luminescence
# Chain of Calcium-dependent protein kinase 4 (Plasmodium falciparum (isolate 3D7)) (Q8IBS5 whole entry, looked up): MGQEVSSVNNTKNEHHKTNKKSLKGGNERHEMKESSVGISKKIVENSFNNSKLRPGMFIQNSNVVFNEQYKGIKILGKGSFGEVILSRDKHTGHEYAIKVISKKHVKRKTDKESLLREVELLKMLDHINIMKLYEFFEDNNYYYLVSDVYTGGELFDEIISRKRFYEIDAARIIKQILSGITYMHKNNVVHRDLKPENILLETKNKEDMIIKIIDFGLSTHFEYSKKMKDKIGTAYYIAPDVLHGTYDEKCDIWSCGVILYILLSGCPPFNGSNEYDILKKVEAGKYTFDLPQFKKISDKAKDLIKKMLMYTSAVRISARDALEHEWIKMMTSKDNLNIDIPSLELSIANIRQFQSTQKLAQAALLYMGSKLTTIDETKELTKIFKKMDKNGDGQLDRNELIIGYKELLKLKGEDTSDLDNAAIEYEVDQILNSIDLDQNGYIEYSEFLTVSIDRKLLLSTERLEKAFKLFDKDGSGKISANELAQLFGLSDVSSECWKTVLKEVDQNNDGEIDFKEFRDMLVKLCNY
SMILES,growth inhibition [1],inhibition [2],inhibition [3],growth inhibition [4],outcome [5],outcome [6],outcome [7],outcome [8]
N#Cc1ccc(N(CCOc2ccc3c(c2)CCC(=O)N3)Cc2ccccc2C(F)(F)F)cc1C(F)(F)F,64% (active),19%,1%,98% (active),inactive,inactive,inactive,inactive
Cc1ccc(S(=O)(=O)N(C)c2ccccc2C(=O)Nc2ccccc2Oc2ccccc2)cc1,90% (active),5%,3%,98% (active),inactive,inactive,inactive,inactive
Cc1cccc2[nH]c(-c3ccc(-c4cccc(CNCc5ccccc5)c4)s3)nc12,50% (active),3%,-3%,99% (active),inactive,inactive,inactive,inactive
CN1CCC(Oc2ccc(NC(=O)c3ccc4c(=O)n(Cc5ccccc5)cnc4c3)cc2Cl)CC1,20%,23%,0%,95% (active),inactive,inactive,inactive,inactive
CN=C(Nc1c(Cl)cccc1Cl)N(C)C,1%,-12%,-1%,98% (active),inactive,inactive,inactive,inactive
CC(C)CCN=C(N)c1ccc(OCCCCCOc2ccc(C(N)=NCCC(C)C)cc2)cc1,94% (active),5%,5%,98% (active),inactive,inactive,inactive,inactive
CCCc1cc(OCCCOc2ccccc2)ccc1OCCCON1C(N)=NC(N)=NC1(C)C,96% (active),68% (active),6%,94% (active),inactive,inactive,inactive,inactive
Cc1cccc2[nH]c(-c3cccc(-c4cccc(NC(=O)NCc5cccc(F)c5)c4)c3)nc12,32%,11%,-2%,98% (active),inactive,inactive,inactive,inactive
CCCOc1cc(O)c(-c2n[nH]c(C)c2Oc2ccccc2)cc1CC,46%,-14%,1%,91% (active),inactive,inactive,inactive,inactive
CC(C)(CC1CCCCC1)NC(=O)[C@H](CC1CCCCC1)Nc1ccc(C#N)c2ccccc12,52% (active),14%,-2%,98% (active),inactive,inactive,inactive,inactive
COCCN1CCC(N(CC2(O)CCN(c3ccc(C(F)(F)F)cc3)CC2)C(=O)Cn2c(SCc3cccc(F)c3F)cc(=O)c3ccccc32)CC1,75% (active),29%,5%,94% (active),inactive,inactive,inactive,inactive
Cc1ccc2[nH]c(-c3ccc(C(=O)NCc4ccc(Cl)c(Cl)c4)cc3)nc2c1C,26%,19%,5%,96% (active),inactive,inactive,inactive,inactive
CCOC(=O)CCCc1cc(NC2CCN(C)CC2)nc(Nc2ccc(OC)cc2)n1,17%,41%,-2%,99% (active),inactive,inactive,inactive,inactive
O=C(Nc1ccc(F)cc1)c1nc2ccccc2nc1Cl,62% (active),44%,-1%,80% (active),inactive,inactive,inactive,inactive
CN(C)CCCOc1ccc(CN2CC[C@H](NC(=O)c3ccc(Cl)c(Cl)c3)C2)cc1Br,34%,11%,-2%,101% (active),inactive,inactive,inactive,inactive
CC(=O)c1c[nH]c(C(=O)Nc2ccc(-c3cn4ccccc4n3)cc2)c1,95% (active),20%,4%,98% (active),inactive,inactive,inactive,inactive
Cc1cc(N2CCOCC2)nc(Nc2ccc(NC(=O)Nc3ccc(F)cc3)cc2)n1,34%,35%,-2%,101% (active),inactive,inactive,inactive,inactive
Cc1cc(C2CCN(CCCCNC(=O)c3ccc(NC(=O)c4ccc(Cl)cc4)cc3)CC2)c(C)cc1OCc1nccn1C,98% (active),18%,-2%,100% (active),inactive,inactive,inactive,inactive
CCc1cc([C@H]2O[C@@H](n3cnc4c(NCC(c5ccccc5)c5ccccc5)nc(NCCNc5ccccn5)nc43)[C@H](O)[C@@H]2O)on1,32%,14%,-9%,94% (active),inactive,inactive,inactive,inactive
Cc1cccc2[nH]c(-c3ccc(-c4cccc(NC(=O)c5cccc(C(N)=O)c5)c4)cc3)nc12,87% (active),14%,-1%,84% (active),inactive,inactive,inactive,inactive

SMILES,growth inhibition [1],inhibition [2],inhibition [3],growth inhibition [4],outcome [5],outcome [6],outcome [7],outcome [8]
Clc1nc(Cl)c2c(ccn2Cc2ccccc2)n1,61% (active),-14%,-11%,100% (active),inactive,inactive,inactive,inactive
C[C@@H]1CN(c2cnn(Cc3cccc(NC(=O)Nc4ccc(-c5ccccc5)cc4)c3)c(=O)c2Cl)C[C@H](C)N1,67% (active),6%,1%,101% (active),inactive,inactive,inactive,inactive
O=C(/C=C/c1ccc(F)cc1)NC1CCC(CCN2CCc3ccccc3CC2)CC1 (stereo not given),36%,27%,4%,91% (active),inactive,inactive,inactive,inactive
COc1cccc2c1CCN(CCN1CCC(NC(=O)c3ccc(-c4cccc(Cl)c4Cl)cc3)CC1)C2,38%,47%,-1%,100% (active),inactive,inactive,inactive,inactive
Fc1ccc2nc(-c3ccc(-c4ccc(CN5CCN(c6ccncc6)CC5)cc4)cc3)[nH]c2c1,101% (active),37%,6%,102% (active),inactive,inactive,inactive,inactive
CCC[C@@H]([C@@H](CC1CCCCC1)C(=O)N[C@H](C(=O)Nc1nccs1)C(C)(C)SC)N(O)C=O,98% (active),51% (active),7%,97% (active),inactive,inactive,inactive,inactive
CN(C)CCNC(=O)NC1CN(c2ncnc3cc(-c4ccccc4)sc23)C1,39%,7%,5%,100% (active),inactive,inactive,inactive,inactive
Cc1cc(Br)cnc1CCCCN=C1NC(=O)CN1C,26%,63% (active),2%,95% (active),inactive,inactive,inactive,inactive
COc1ccc2nc(-c3ccc(C(=O)NCCCN4CCN(c5cc(Cl)ccc5OC)CC4)cc3)[nH]c2c1,53% (active),-2%,1%,97% (active),inactive,inactive,inactive,inactive
CCOC(=O)C(=CNc1ccc(Cc2cnc(N)nc2N)cc1CC)C(=O)OCC,7%,47%,1%,87% (active),inactive,inactive,inactive,inactive
CCn1cc2c3c(cc(C(=O)N[C@@H](Cc4ccccc4)[C@H](O)CNC4CCOCC4)cc31)N(C)S(=O)(=O)CC2,98% (active),-10%,0%,98% (active),inactive,inactive,inactive,inactive
Oc1ccc(CCCNc2nc(NCc3ccccc3-c3ccccc3)nc(NC3CCNCC3)n2)cc1,2%,-1%,6%,97% (active),inactive,inactive,inactive,inactive
CO/C(=C\C=C\c1cc2cc(Cl)c(Cl)cc2[nH]1)C(=O)NCCCN1CCN(c2cccc(OCC(=O)Nc3cccc(C(=O)c4ccccc4)c3)c2)CC1,88% (active),48%,2%,94% (active),inactive,inactive,inactive,inactive
CCOc1ccc(S(=O)(=O)N(C)c2ccc(OCC(=O)Nc3nccs3)cc2)cc1,4%,8%,3%,95% (active),inactive,inactive,inactive,inactive
Clc1ccc2nnc(-c3c(Cl)cccc3Cl)n2n1,60% (active),29%,-3%,96% (active),inactive,inactive,inactive,inactive
O=C(Nc1cccc(-c2cccc(CN3CCCC3)c2)c1)c1ccc(Cl)cc1,32%,50% (active),0%,93% (active),inactive,inactive,inactive,inactive
Cc1noc(C)c1-c1ccc2c(Nc3ccc([N+](=O)[O-])cc3)c(C(N)=O)cnc2c1,98% (active),4%,4%,100% (active),inactive,inactive,inactive,inactive
CN(C)CCCOc1ccc(-c2csc(NC(N)=NCc3ccccc3)n2)cc1,97% (active),57% (active),5%,100% (active),inactive,inactive,inactive,inactive
Cc1cccc2[nH]c(-c3ccc(-c4ccc(CNCc5ccc(S(C)(=O)=O)cc5)cc4)cc3)nc12,38%,19%,-1%,93% (active),inactive,inactive,inactive,inactive
COc1cc2nc(NCCc3ccccc3)nc(NCc3cnn(C)c3C)c2cc1OC,94% (active),13%,0%,99% (active),inactive,inactive,inactive,inactive
